# Results as given in PubChem BioAssay (NCI).
# This is part of a sample that, as a whole, favours compounds with a hit. Of some 79,000 tested, about 15% had one in any assay. Values without a mark were called inactive. Activity calls are given as the source filed them. Rule as the data show it: active = growth inhibition above about 70%; inactive = the rest.
# How the values were obtained:
# [1] = NCI Yeast Anticancer Drug Screen. Data for the rad52 strain (AID 147);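 also: 0% = growth of vehicle-treated control cultures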; conditions: S. cerevisiae rad52 mutant growth inhibition, active compounds read high
# Outline: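 Screen used a yeast mutant impaired in DNA repair. After compound exposure, growth was measured. Values reflect inhibition compared with vehicle-treated cells.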
# [2] = NCI Yeast Anticancer Drug Screen. Data for the wt1 strain (AID 149);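 also: 0% = growth of vehicle-treated wt1 cultures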; conditions: S. cerevisiae wt1 strain (SPY 50644) growth inhibition, active compounds read high
# Outline: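 Measured: growth of wt1 yeast under compound versus vehicle treatment, reported as inhibition.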
# [3] = NCI Yeast Anticancer Drug Screen. Data for the rad50EPP+ strain (AID 151);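 also: 0% = growth of vehicle-treated control cultures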; conditions: S. cerevisiae rad50 mutant strain, active compounds read high
# Outline: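 Exposing the rad50EPP+ strain to each compound, growth was compared with vehicle-only cultures to give inhibition.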
# [4] = NCI Yeast Anticancer Drug Screen. Data for the mgt1 strain (AID 153); conditions: S. cerevisiae mgt1 mutant growth inhibition, active compounds read high
# Outline: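 Genetically defined yeast (mgt1) treated with compound; inhibition of growth expressed against vehicle-treated controls.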
# [5] = NCI Yeast Anticancer Drug Screen. Data for the rad50 strain (AID 155);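 also: 0% = growth of vehicle-only cultures of the same strain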; conditions: S. cerevisiae rad50 strain growth inhibition, active compounds read high
# Outline: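 Growth of the mutant yeast was measured after compound exposure and referenced to vehicle-treated cultures.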
# [6] = NCI Yeast Anticancer Drug Screen. Data for the mec2-1 strain (AID 157); conditions: S. cerevisiae mec2-1 strain, active compounds read high
# Outline: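 Readout is yeast growth inhibition, normalised to vehicle-treated controls, in the mec2-1 strain exposed to compound.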
# [7] = NCI Yeast Anticancer Drug Screen. Data for the rad14 strain (AID 159);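 also: 0% = growth of vehicle-treated control cultures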; conditions: S. cerevisiae rad14 strain growth inhibition, active compounds read high
# Outline: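 Here, inhibition of yeast growth was measured after compound exposure, using a strain with a genetic defect in DNA damage repair and vehicle-treated cultures as the reference.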
# [8] = NCI Yeast Anticancer Drug Screen. Data for the sgs1 mgt1 strain (AID 161);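 also: 0% = growth of cultures given vehicle only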; conditions: S. cerevisiae sgs1 mgt1 strain, active compounds read high
# Outline: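 Percent growth inhibition was derived by comparing compound-exposed mutant yeast with vehicle-exposed cultures. The strain carries alterations in DNA damage repair.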
# [9] = NCI Yeast Anticancer Drug Screen. Data for the CLN2oe strain (AID 163);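 also: 0% = growth of vehicle-only control cultures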; conditions: S. cerevisiae CLN2oe strain, active compounds read high
# Outline: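 Values reflect how much compound exposure reduced yeast growth, referenced to vehicle-exposed cells. Assay organism is a strain with a defined genetic change affecting cell-cycle control.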
# [10] = NCI Yeast Anticancer Drug Screen. Data for the cln2 rad14 strain (AID 165);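 also: 0% = growth equal to vehicle treated cultures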; conditions: S. cerevisiae cln2 rad14 strain, active compounds read high
# Outline: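 Relative to vehicle controls, growth inhibition of compound-treated cln2 rad14 yeast was recorded.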
# [11] = NCI Yeast Anticancer Drug Screen. Data for the bub3 strain (AID 167); conditions: S. cerevisiae bub3 mutant strain, active compounds read high
# Outline: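 Whole-cell yeast assay. The mutant strain was incubated with compounds, and growth inhibition was determined by comparison with vehicle-treated cells.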
# [12] = NCI Yeast Anticancer Drug Screen. Data for the wt2 strain (AID 169);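 also: 0% = growth of vehicle-treated yeast cultures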; conditions: S. cerevisiae wt2 strain growth inhibition, active compounds read high
# Outline: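 Values express reduction in yeast growth under compound treatment, referenced to vehicle-treated cells.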
# [13] = NCI Yeast Anticancer Drug Screen. Data for the mlh1 strain (AID 171);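 also: 0% = growth of vehicle-treated control cultures of the same strain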; conditions: S. cerevisiae mlh1 strain growth inhibition, active compounds read high
# Outline: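 Steps: expose the defined-mutant yeast strain to compound; expose a parallel culture to vehicle; measure growth; express compound effect as inhibition relative to the vehicle culture.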
# [14] = NCI Yeast Anticancer Drug Screen. Data for the sgs1 strain (AID 173);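 also: 0% = growth of vehicle-only control cultures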; conditions: S. cerevisiae sgs1 mutant, active compounds read high
# Outline: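 Treat defined-mutant yeast with compound; measure growth; calculate inhibition relative to vehicle-treated cells.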
# [15] = NCI Yeast Anticancer Drug Screen. Data for the mlh1 rad18 strain (AID 175); conditions: S. cerevisiae mlh1 rad18 strain growth inhibition, active compounds read high
# Outline: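 Test agents were incubated with a yeast strain of defined genotype (DNA damage repair defect). Inhibition of growth was derived by comparison with vehicle-exposed cultures.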
# [16] = NCI Yeast Anticancer Drug Screen. Data for the rad18 strain (AID 177); conditions: S. cerevisiae rad18 mutant growth inhibition, active compounds read high
# Outline: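 A genetically defined yeast mutant impaired in DNA damage repair was treated with test compounds, then its growth was measured against cultures receiving vehicle alone.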
# [17] = at 5.0 µM (retest, dose inferred, filed as 0.5)
# [18] = at 50.0 µM (retest, dose inferred, filed as 5.0)
compound,measurement,setting,value
CN(C)Cc1cc(N=Nc2ccc(Cl)cc2)cc(CN(C)C)c1O,growth inhibition,[1]; at 1.2 µM,8%
same,growth inhibition,[1]; at 3.7 µM,8%
same,growth inhibition,[1]; at 11.0 µM,8%
same,growth inhibition,[1]; at 33.0 µM,16%
same,growth inhibition,[1]; at 100.0 µM,58%
same,growth inhibition,[2]; at 1.2 µM,5%
same,growth inhibition,[2]; at 3.7 µM,4%
same,growth inhibition,[2]; at 11.0 µM,8%
same,growth inhibition,[2]; at 33.0 µM,12%
same,growth inhibition,[2]; at 100.0 µM,63%
same,growth inhibition,[3]; at 1.2 µM,-3%
same,growth inhibition,[3]; at 3.7 µM,-1%
same,growth inhibition,[3]; at 11.0 µM,15%
same,growth inhibition,[3]; at 33.0 µM,43%
same,growth inhibition,[3]; at 100.0 µM,91% (active)
same,growth inhibition,[4]; at 1.2 µM,13%
same,growth inhibition,[4]; at 3.7 µM,12%
same,growth inhibition,[4]; at 11.0 µM,13%
same,growth inhibition,[4]; at 33.0 µM,26%
same,growth inhibition,[4]; at 100.0 µM,13%
same,growth inhibition,[5]; at 1.2 µM,9%
same,growth inhibition,[5]; at 3.7 µM,7%
same,growth inhibition,[5]; [17],-15%
same,growth inhibition,[5]; at 11.0 µM,8%
same,growth inhibition,[5]; at 33.0 µM,10%
same,growth inhibition,[5]; [18],73% (active)
same,growth inhibition,[5]; at 50.0 µM,56.8%
same,growth inhibition,[5]; at 100.0 µM,25%
same,growth inhibition,[6]; at 1.2 µM,15%
same,growth inhibition,[6]; at 3.7 µM,17%
same,growth inhibition,[6]; [17],-5%
same,growth inhibition,[6]; at 11.0 µM,16%
same,growth inhibition,[6]; at 33.0 µM,14%
same,growth inhibition,[6]; [18],47%
same,growth inhibition,[6]; at 50.0 µM,88.9% (active)
same,growth inhibition,[6]; at 100.0 µM,15%
same,growth inhibition,[7]; at 1.2 µM,12%
same,growth inhibition,[7]; at 3.7 µM,13%
same,growth inhibition,[7]; at 11.0 µM,10%
same,growth inhibition,[7]; at 33.0 µM,11%
same,growth inhibition,[7]; at 100.0 µM,34%
same,growth inhibition,[8]; [17],1%
same,growth inhibition,[8]; [18],46%
same,growth inhibition,[8]; at 50.0 µM,95.2% (active)
same,growth inhibition,[9]; at 1.2 µM,23%
same,growth inhibition,[9]; at 3.7 µM,22%
same,growth inhibition,[9]; at 11.0 µM,26%
same,growth inhibition,[9]; at 33.0 µM,26%
same,growth inhibition,[9]; at 100.0 µM,18%
same,growth inhibition,[10]; [17],39%
same,growth inhibition,[10]; [18],98% (active)
same,growth inhibition,[10]; at 50.0 µM,44%
same,growth inhibition,[11]; at 1.2 µM,4%
same,growth inhibition,[11]; at 3.7 µM,2%
same,growth inhibition,[11]; [17],12%
same,growth inhibition,[11]; at 11.0 µM,2%
same,growth inhibition,[11]; at 33.0 µM,5%
same,growth inhibition,[11]; [18],73% (active)
same,growth inhibition,[11]; at 50.0 µM,91.2% (active)
same,growth inhibition,[11]; at 100.0 µM,3%
same,growth inhibition,[12]; at 1.2 µM,5%
same,growth inhibition,[12]; at 3.7 µM,5%
same,growth inhibition,[12]; at 11.0 µM,8%
same,growth inhibition,[12]; at 33.0 µM,15%
same,growth inhibition,[12]; at 100.0 µM,80% (active)
same,growth inhibition,[13]; at 1.2 µM,14%
same,growth inhibition,[13]; at 3.7 µM,12%
same,growth inhibition,[13]; at 11.0 µM,12%
same,growth inhibition,[13]; at 33.0 µM,10%
same,growth inhibition,[13]; at 100.0 µM,18%
same,growth inhibition,[14]; at 1.2 µM,4%
same,growth inhibition,[14]; at 3.7 µM,8%
same,growth inhibition,[14]; at 11.0 µM,15%
same,growth inhibition,[14]; at 33.0 µM,26%
same,growth inhibition,[14]; at 100.0 µM,95% (active)
same,growth inhibition,[15]; [17],4%
same,growth inhibition,[15]; [18],96% (active)
same,growth inhibition,[15]; at 50.0 µM,90.2% (active)
same,growth inhibition,[16]; at 1.2 µM,7%
same,growth inhibition,[16]; at 3.7 µM,8%
same,growth inhibition,[16]; at 11.0 µM,25%
same,growth inhibition,[16]; at 33.0 µM,15%
same,growth inhibition,[16]; at 100.0 µM,34%
CC1(C)[C@@H]2CC[C@]1(C)[C@H](OC(=O)CSC#N)C2,growth inhibition,[1]; at 1.2 µM,0%
same,growth inhibition,[1]; at 3.7 µM,3%
same,growth inhibition,[1]; at 11.0 µM,20%
same,growth inhibition,[1]; at 33.0 µM,83% (active)
same,growth inhibition,[1]; at 100.0 µM,95% (active)
same,growth inhibition,[2]; at 1.2 µM,1%
same,growth inhibition,[2]; at 3.7 µM,4%
same,growth inhibition,[2]; at 11.0 µM,14%
same,growth inhibition,[2]; at 33.0 µM,61%
same,growth inhibition,[2]; at 100.0 µM,96% (active)
same,growth inhibition,[3]; at 1.2 µM,-1%
same,growth inhibition,[3]; at 3.7 µM,4%
same,growth inhibition,[3]; at 11.0 µM,9%
same,growth inhibition,[3]; at 33.0 µM,24%
same,growth inhibition,[3]; at 100.0 µM,50%
same,growth inhibition,[4]; at 1.2 µM,1%
same,growth inhibition,[4]; at 3.7 µM,2%
same,growth inhibition,[4]; at 11.0 µM,23%
same,growth inhibition,[4]; at 33.0 µM,90% (active)
same,growth inhibition,[4]; at 100.0 µM,98% (active)
same,growth inhibition,[5]; at 1.2 µM,1%
same,growth inhibition,[5]; at 3.7 µM,1%
same,growth inhibition,[5]; [17],-5%
same,growth inhibition,[5]; at 11.0 µM,20%
same,growth inhibition,[5]; at 33.0 µM,68%
same,growth inhibition,[5]; [18],98% (active)
same,growth inhibition,[5]; at 50.0 µM,99% (active)
same,growth inhibition,[5]; at 100.0 µM,96% (active)
same,growth inhibition,[6]; at 1.2 µM,4%
same,growth inhibition,[6]; at 3.7 µM,8%
same,growth inhibition,[6]; [17],8%
same,growth inhibition,[6]; at 11.0 µM,27%
same,growth inhibition,[6]; at 33.0 µM,86% (active)
same,growth inhibition,[6]; [18],98% (active)
same,growth inhibition,[6]; at 50.0 µM,98% (active)
same,growth inhibition,[6]; at 100.0 µM,97% (active)
same,growth inhibition,[7]; at 1.2 µM,-2%
same,growth inhibition,[7]; at 3.7 µM,-1%
same,growth inhibition,[7]; at 11.0 µM,12%
same,growth inhibition,[7]; at 33.0 µM,43%
same,growth inhibition,[7]; at 100.0 µM,97% (active)
same,growth inhibition,[8]; [17],28%
same,growth inhibition,[8]; [18],97% (active)
same,growth inhibition,[8]; at 50.0 µM,98.6% (active)
same,growth inhibition,[9]; at 1.2 µM,-3%
same,growth inhibition,[9]; at 3.7 µM,-1%
same,growth inhibition,[9]; at 11.0 µM,1%
same,growth inhibition,[9]; at 33.0 µM,47%
same,growth inhibition,[9]; at 100.0 µM,95% (active)
same,growth inhibition,[10]; [17],34%
same,growth inhibition,[10]; [18],91% (active)
same,growth inhibition,[10]; at 50.0 µM,94.8% (active)
same,growth inhibition,[11]; at 1.2 µM,2%
same,growth inhibition,[11]; at 3.7 µM,13%
same,growth inhibition,[11]; [17],14%
same,growth inhibition,[11]; at 11.0 µM,-19%
same,growth inhibition,[11]; at 33.0 µM,81% (active)
same,growth inhibition,[11]; [18],99% (active)
same,growth inhibition,[11]; at 50.0 µM,99% (active)
same,growth inhibition,[11]; at 100.0 µM,96% (active)
same,growth inhibition,[12]; at 1.2 µM,1%
same,growth inhibition,[12]; at 3.7 µM,5%
same,growth inhibition,[12]; at 11.0 µM,25%
same,growth inhibition,[12]; at 33.0 µM,89% (active)
same,growth inhibition,[12]; at 100.0 µM,97% (active)
same,growth inhibition,[13]; at 1.2 µM,7%
same,growth inhibition,[13]; at 3.7 µM,9%
same,growth inhibition,[13]; at 11.0 µM,29%
same,growth inhibition,[13]; at 33.0 µM,73% (active)
same,growth inhibition,[13]; at 100.0 µM,98% (active)
same,growth inhibition,[14]; at 1.2 µM,9%
same,growth inhibition,[14]; at 3.7 µM,23%
same,growth inhibition,[14]; at 11.0 µM,66%
same,growth inhibition,[14]; at 33.0 µM,94% (active)
same,growth inhibition,[14]; at 100.0 µM,97% (active)
same,growth inhibition,[15]; [17],9%
same,growth inhibition,[15]; [18],98% (active)
same,growth inhibition,[15]; at 50.0 µM,98.8% (active)
same,growth inhibition,[16]; at 1.2 µM,9%
same,growth inhibition,[16]; at 3.7 µM,14%
same,growth inhibition,[16]; at 11.0 µM,28%
same,growth inhibition,[16]; at 33.0 µM,92% (active)
same,growth inhibition,[16]; at 100.0 µM,96% (active)
